Pf growth 48h: Primary qHTS for delayed death inhibitors of the malarial parasite plastid, 48 hour incubation; actives 5.9% (n = 310,000); AID 504832, 2011; Potency, µM (series often up to 28.7 µM), most hits filed as inhibitors; P. falciparum luciferase growth in erythrocytes, 48 h
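Read-out is firefly luciferase luminescence from an integrated reporter in P. falciparum, so falling signal marks reduced parasite growth. Infected erythrocytes were at 2% hematocrit and 0.1% parasitemia (final) in Albumax-supplemented RPMI 1640.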
Shiga toxin inh: A qHTS for Small Molecule Inhibitors of Shiga Toxin. inhibition, % at 38.7 µM. Vero cells, Shiga toxin protein synthesis inhibition reporter. actives 9.2% (n = 290,000). AID 2315, 2010; in the data active = inhibition mostly above about 28%, no sharp cut-off; inactive = mostly below about 43%
Pf growth 96h: Primary qHTS for delayed death inhibitors of the malarial parasite plastid, 96 hour incubation; P. falciparum luciferase reporter growth, 96 h; Potency, µM (series often up to 28.7 µM), actives largely listed as inhibitors; actives 6.9% (n = 320,000); AID 504834, 2011
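Two parasite generations (96 h, 37 C, 5% CO2) of compound exposure in infected erythrocytes (0.05% parasitemia, 2% hematocrit). Luciferase-reporter P. falciparum; decreased luminescence indicates inhibited growth, aimed at apicoplast-acting delayed death.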
CHX counter: Cycloheximide Counterscreen for Small Molecule Inhibitors of Shiga Toxin; cell reporter, cycloheximide protein synthesis inhibition counterscreen; max response, %; actives 12% (n = 300,000); in the data active = max response mostly above about 13%, no sharp cut-off; inactive = mostly below about 14%; note: read at 38.3 µM for the half of the compounds with a filed dose
LmPK inhibitor: qHTS Assay for Inhibitors of Leishmania Mexicana Pyruvate Kinase (LmPK); Q27686; actives 0.37% (n = 290,000); Potency, µM (series often up to 57.5 µM), actives largely listed as inhibitors; purified LmPK, Kinase-Glo ATP luminescence, 1 h; AID 1721, 2009
Target sequence (Q27686 whole entry, looked up): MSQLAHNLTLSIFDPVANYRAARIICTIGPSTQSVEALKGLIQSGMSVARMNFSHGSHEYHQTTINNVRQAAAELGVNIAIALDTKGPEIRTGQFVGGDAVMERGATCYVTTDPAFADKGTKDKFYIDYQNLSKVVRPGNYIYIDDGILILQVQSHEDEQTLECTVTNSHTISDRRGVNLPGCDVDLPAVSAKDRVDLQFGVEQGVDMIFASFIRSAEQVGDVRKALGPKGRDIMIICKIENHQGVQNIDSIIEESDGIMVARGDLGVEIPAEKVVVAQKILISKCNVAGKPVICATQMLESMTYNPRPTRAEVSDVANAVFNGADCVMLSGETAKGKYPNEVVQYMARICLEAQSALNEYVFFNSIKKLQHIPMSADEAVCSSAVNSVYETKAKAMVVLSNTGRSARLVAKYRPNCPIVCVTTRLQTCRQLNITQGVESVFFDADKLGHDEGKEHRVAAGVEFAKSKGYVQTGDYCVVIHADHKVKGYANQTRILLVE
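Screened at intermediate enzyme activity to detect both inhibitors and activators: LmPK at 0.1 nM, with a 0.5 nM enzyme column as activation reference. PEP 0.5 mM, ADP 0.1 mM; ATP detected by luminescence after 1 h.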
A number is an active result; . = inactive; ? = inconclusive; / = no result given; + = active, no number; [ ] = another dose, or the depositor's remark. The list is not random: actives were taken first. Their share in the collection is about 22%. Unless noted, calls come from the whole dose curve; as a rule, active = well fitted inhibition curve with a large enough effect; inconclusive = small, poorly fitted or top-dose-only effect, or another doubt; inactive = no such curve, though single readings can be large or run the other way.

SMILES	Pf growth 48h	Shiga toxin inh	Pf growth 96h	CHX counter	LmPK inhibitor
O=C(CSC(=S)N1CCCC1)Nc1ncc(Cl)cc1Cl	.	/	.	/	/
Cc1ccccc1-[n+]1c(-c2ccccc2)cc(-c2ccccc2)cc1-c1ccccc1	0.33µM	/	0.19µM	/	/
O=C(Nc1ccc(Cl)cc1)Nc1ccc(-c2cnco2)cc1	?	.	?	19.7	.
O=C(c1ccc(NS(=O)(=O)c2cccc(F)c2)cc1)N1CCCC1	.	.	.	.	.
CCOC(=O)CC1C(=O)NCCN1S(=O)(=O)c1cccc(C(F)(F)F)c1 (configuration not stated)	.	.	?	.	.
CC(=O)N1N=C(c2c(-c3ccccc3)c3cc(Br)ccc3[nH]c2=O)CC1c1ccco1 (configuration not stated)	?	.	5.22µM	.	.
Cc1ccccc1OCCSCc1nc2ccccc2[nH]1	?	.	13µM	.	.
COc1ccc(C(=O)Oc2cc(/C=N/NC(N)=S)ccc2OC)cc1	.	.	.	.	.
Cc1ccc2cc(COC(=O)C3CCCO3)c(=O)[nH]c2c1 (configuration not stated)	.	.	.	.	.
Cc1c(/C=N/NC(=O)CNc2ccccc2)c2ccccn2c1C(=O)c1ccncc1	?	.	?	.	.
CCOC(=O)C(NC(=O)c1ccc(OC)cc1)(OCC1(CC)COC1)C(F)(F)F (configuration not stated)	13.1µM	.	13.1µM	.	.
CC(=O)Nc1ccc(C(=O)OCCC(C)C)cc1	.	84.2	.	24.2	.
O=c1cc(CSc2nnc(Nc3ccccc3)s2)nc2sccn12	?	.	/	.	.
CC(C)(C)CC(=O)Nc1nnc(SCC(=O)Nc2ccccc2F)s1	?	.	.	.	.
CCCOC(=S)NC(=O)c1sc2ccccc2c1Cl	.	63	?	40	.
CCN1C(=O)NC(=O)/C(=C\c2cn(CC(=O)N3CCCCC3C)c3ccccc23)C1=O (configuration not stated)	.	.	6.57µM	.	.
CCOC(=O)C1CCN(C(=O)c2cc3cc4ccc(C)cc4nc3o2)CC1	.	45	.	30	.
CCOc1ccc(Oc2c(/C=N/NC(=O)COc3ccccc3OC)c(C)nn2-c2ccccc2)cc1	?	.	5.22µM	.	.
Cc1ccc(Nc2nc(-c3c(C)nc4ccccn34)cs2)cc1	12µM	.	10µM	.	.
CCCCOc1ccc(Cc2c(O)nc(SC)[nH]c2=O)cc1	.	/	.	.	.
Cc1ccc(NC(=O)ON=C2CCCC2)cc1	4.7µM	+	.	55	.
Cc1ccccc1NCC(=O)N/N=C/c1c(C)c(C(=O)c2ccc(Cl)cc2)n2ccccc12	13µM	.	4.7µM	.	.
O=c1c2ccccc2nc(-c2ccccc2)n1-c1ccccc1	.	.	?	.	.
O=C(NC(=S)NCCO)c1sc2ccccc2c1Cl	.	111	.	51	.
CC1(C)CC(=O)C(C=NCC(O)c2ccccc2)=C(O)C1 (configuration not stated)	.	.	7.38µM	.	.
SMILES	Pf growth 48h	Shiga toxin inh	Pf growth 96h	CHX counter	LmPK inhibitor
O=C(Nc1ccccc1Cl)C(Cl)C(=O)c1ccccc1 (configuration not stated)	.	101.6	.	47.7	.
COCCNC(=O)CSc1nc(-c2ccccc2)c(-c2ccccc2)o1	8.28µM	.	/	.	.
S=C(Nc1ccc(Cl)cc1Cl)Nc1ccccc1Oc1ccccc1	?	.	?	.	.
O=C(NN=C1CCCC1)c1ccc(O)cc1O	.	124.4	13.1µM	37.7	.
CCOc1cc(/C=N/NC(=O)c2cccnc2)cc(Br)c1OCC(N)=O	.[5.75 µM]	.	.	.	.
COc1cc2oc(=O)cc(-c3ccc(-c4ccc(CO)cc4)cc3)c2c(OC)c1OC	/	.	/	.	/
CCNC(=O)NC(=O)C(C)OC(=O)c1c(C)nn(Cc2ccccc2Cl)c1Cl (configuration not stated)	?	.	12µM	.	.
C/C(=N\NC(=O)c1c(C)nc2ccccn12)c1ccccc1F	.	.	.	.	.
CCCCNC(=O)C(=O)NC(C)CCc1ccccc1 (configuration not stated)	.	.	.	.	.
CCSc1nnc(NC(=O)c2c(C)noc2C)s1	.	.	?	16.4	.
COC(=O)c1c(-c2ccc(F)cc2)noc1N	.	.	4.7µM	.	.
CCOC(=O)/C=C/COc1ccccc1[N+](=O)[O-]	.	102.5	.	46.7	.
CCC(C)(C)NC(=O)CN(C(=O)CNS(=O)(=O)c1ccc(C)cc1)c1ccc2c(c1)OCCO2	6.6µM	.	/	.	.
Cc1sc2ncnc(N3CCC(C(=O)NNC(=O)c4ccccc4Cl)CC3)c2c1C	?	.	8.3µM	.	.
CC1CN(CCc2ccccc2)c2nc3c(c(=O)n(CC(N)=O)c(=O)n3C)n2C1 (configuration not stated)	.	.	.	.	.
COc1ccc(C2CC(c3ccccc3)Oc3cc(C)cc(C)c32)cc1 (configuration not stated)	/	.	/	.	/
c1ccc(-c2cn3c(n2)CCC3)cc1	/	.	.	.	.
CC(C)(C)C(C(=O)n1cccc1C#N)c1ccccc1 (configuration not stated)	.	/	.	/	/
Clc1ccc([C@@H](OCCN2CCCCC2)c2ccccc2)cc1	?	/	3.2µM	/	/
CN1C(=O)C2ON(c3ccccc3)C(c3cccs3)C2C1=O (configuration not stated)	.	.	9.3µM	.	.
COCCCN(C(=S)Nc1cc(Cl)cc(Cl)c1)C(C)c1ccccn1 (configuration not stated)	.	.	.	.	.
CC(=O)c1ccc(NC(=S)Nc2cccc3cnccc23)cc1	1.85µM	46.5	2.62µM	36.1	.
Cc1ccc(NC(=S)Nc2cccc3cnccc23)cc1C	?	.	?	32.2	.
CC(C)c1ccc(/C=C/C2=NNC(=O)CC2)cc1	.	84.8	.	32.5	.
Cc1cccc(CC(=O)Nc2ccc(C(=O)N3CCCCC3)cc2)c1	.	.	?	14	.
COc1ccc(-c2csc(C)n2)cc1OC	/	.	.	.	.
CN1C(=O)C(=Cc2ccc(OCCN(C)c3ccccn3)cc2)C(=O)N(C)C1=O	.	.	.	21	.
CCCC(=O)Nc1nnc(SCC(=O)NCc2cccs2)s1	.	.	?	.	.
CCN(CC)S(=O)(=O)c1cccc(C(=O)Nc2nnc(C)s2)c1	.	.	.	.	.
